Experimental data reported in PMC5540273 (PLoS ONE, 2017).

Tested on: BRSK2
Details: concentration: 1 μM, replicates: in singlicate; n = 1
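Also: KINOMEscan kinase panel screen.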

| SMILES | %Inh [%] |
| --- | --- |
| CN1C(=O)C(Nc2ccc(Cl)c(C(=O)O)c2)=C(c2ccc(Cl)cc2)C1=O [SB-404290] | 0 |
| Cc1cccc(-c2nc(-c3ccc(S(C)(=O)=O)cc3)sc2-c2ccnc(NCCc3ccccc3)c2)c1 | 0 |
| COc1cccc(-c2cc(-c3c[nH]nc3-c3ccccn3)ccn2)c1 [GW680338] | 0 |
| Cl.NC(=O)c1cccc(Nc2nccc(Nc3ccc(Oc4cccc(Cl)c4)c(Cl)c3)n2)c1 [GW659008] | 0 |
| Cn1ccc2ncnc(Oc3ccc(NC(=O)Nc4ccccc4)cc3)c21 | 17 |
| Cc1ccc(C(=O)Nc2ccc(Nc3ccnc4cc(-c5ccccn5)ccc34)cc2O)cc1.Cl [GW440146] | 0 |
| Cc1c(O)cccc1Nc1ccnc2ccc(C(F)(F)F)cc12.Cl [GW466413] | 0 |
| CC(C)(C)c1ccc(C(=O)Nc2cn3cc(-c4cccnc4)ccc3n2)cc1 | 25 |
| CC1=C(C(=O)Nc2cc3cn[nH]c3cc2F)C(c2ccc(C(F)(F)F)cc2)CC(=O)N1 (stereo not shown) [GSK429286] | 0 |
| Cl.c1ccc(-c2n[nH]cc2-c2ccnc(-c3ccc(CN4CCOCC4)cc3)c2)nc1 [GW776245] | 21 |
| Cc1cccc(-c2cc(Nc3ccncc3)c3ccccc3n2)n1 [GSK223675] | 0 |
| Cc1cccc(-c2nc(Nc3ccncc3)c3ccccc3n2)n1 [GW855857] | 11 |
| COc1ccc2nc(-c3cccc(C)n3)nc(Nc3ccncc3)c2c1 [GSK204919] | 0 |
| COc1ccc(C2=C(Nc3cccc(C(=O)O)c3)C(=O)NC2=O)cc1 [SB-390765] | 0 |
| COc1ccc(Nc2nccc(-c3cccc(NC(=O)c4cc5cc(F)ccc5[nH]4)c3)n2)cc1 [GSK1229782] | 12 |
| CCCc1ccc(S(=O)(=O)NC2CCN(c3ccnc(Nc4ccc(F)cc4)n3)C2)cc1 (stereo not shown) [GSK1379715] | 0 |
| CC(=O)Nc1nc2cnc(Nc3cc(NC(=O)c4cccc(CCC#N)c4)ccc3C)nc2s1 | 11 |

| SMILES | %Inh [%] |
| --- | --- |
| Cc1ccc(NC(=O)Nc2cc(C(C)(C)C)nn2-c2ccccc2)cc1 [GSK1014915] | 0 |
| Cc1cccc(-c2nc(Nc3ccc4[nH]ncc4c3)c3ccccc3n2)n1 [GW857175] | 0 |
| Cc1cccc(-c2nc(C)cc(Nc3ccncc3)n2)n1 [GSK257997] | 0 |
| CS(=O)(=O)c1ccc(-c2nc3n(c2-c2ccncc2)CCC3)cc1 [SKF-105942] | 0 |
| O=C(Nc1ccc2c(c1)OCO2)NC1CCN(c2ccnc(Nc3ccc(F)cc3)n2)C1 (stereo not shown) [GSK1379724] | 0 |
| O=c1cc(N2CCOCC2)nc2n(Cc3cccc(Cl)c3Cl)ccn12 [GSK2286295] | 0 |
| COC(=O)c1c(-c2ccccc2)c2cc(OC)ccc2c(=O)n1Cc1ccccc1 | 6 |
| O=C(Nc1ccccc1)Nc1cccc(Oc2ccc3nccn3n2)c1 | 0 |
| Fc1cc(Cl)ccc1Nc1ccnc2cc(I)ccc12 [GW551191] | 0 |
| Cc1ccc(NC(=O)Nc2cccc(Cl)c2)cc1-c1ccc(C(=O)Nc2ccncc2)cc1 [GSK1398468] | 9 |
| O=C(O)COc1ncnc2cc(-c3ccc4[nH]ncc4c3)sc12 | 1 |
| Cn1ccc2ncnc(Oc3cccc(C(=O)Nc4ccccc4)c3)c21 | 0 |
| Cc1ccccc1-n1cnc2c(N)ncnc21 [SKF-97510] | 0 |
| COc1cc2ncnc(Nc3ccc4nc(-c5ccccc5)[nH]c4c3)c2cc1OC.Cl [GW282450] | 0 |
| Cl.O=C(Nc1cccc(-c2nn3ncccc3c2-c2ccnc(Nc3cccnc3)n2)c1)c1c(F)cccc1F [GSK312879] | 0 |
| NC(=O)c1nnc2ccccc2c1N | 0 |
| CN(C)CCN(C)C(=O)c1cc(-c2ccncc2)c(-c2ccc(Cl)c(O)c2)o1.Cl.Cl [SB-710397] | 0 |
